# Reference: PubChem BioAssay
# The source made the active and inactive calls.
# Tests used:
# [1] = small molecules captured by biotinylated probe aFSTL3 – biochemical, small-molecule microarray, fluorescence 635/667, stem cell growth factor project, primary screen (AID 1064); settings: higher = more signal;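 also: measures binding of the biotinylated anti-FSTL3 antibody to printed compounds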
# [2] = binders from COS7 lysate, DM2A8 probe, primary screen, torsin A project, cell lysate, small-molecule microarray, fluorescence 635/667 (AID 1065); settings: higher = more signal, COS7 lysate expressing mutant human TOR1A
# [3] = small molecules captured by biotinylated probe aFGF2 – biochemical, small-molecule microarray, fluorescence 635/667, stem cell growth factor project, primary screen (AID 1067); settings: higher = more signal;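 also: measures binding of biotinylated aFGF2 protein to printed compounds on slides; z-score merges feature fluorescence and signal-to-noise across triplicate slides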
# [4] = small molecules captured by biotinylated probe aFGF10 – biochemical, small-molecule microarray, fluorescence 635/667, stem cell growth factor project, primary screen (AID 1071); settings: higher = more signal;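 also: score merges 667 nm spot intensity and signal to noise from triplicate slides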
# [5] = molecular target: Neurogenic locus notch homolog protein 2 (Homo sapiens) (UniProt Q04721); assay: small molecules binding Notch2 protein – biochemical, small-molecule microarray, 635 nm fluorescence, stem cell growth factors, primary screen (AID 1073); settings: higher = more signal
# Sequence of Neurogenic locus notch homolog protein 2 (Homo sapiens) (Q04721 whole entry, looked up, canonical isoform): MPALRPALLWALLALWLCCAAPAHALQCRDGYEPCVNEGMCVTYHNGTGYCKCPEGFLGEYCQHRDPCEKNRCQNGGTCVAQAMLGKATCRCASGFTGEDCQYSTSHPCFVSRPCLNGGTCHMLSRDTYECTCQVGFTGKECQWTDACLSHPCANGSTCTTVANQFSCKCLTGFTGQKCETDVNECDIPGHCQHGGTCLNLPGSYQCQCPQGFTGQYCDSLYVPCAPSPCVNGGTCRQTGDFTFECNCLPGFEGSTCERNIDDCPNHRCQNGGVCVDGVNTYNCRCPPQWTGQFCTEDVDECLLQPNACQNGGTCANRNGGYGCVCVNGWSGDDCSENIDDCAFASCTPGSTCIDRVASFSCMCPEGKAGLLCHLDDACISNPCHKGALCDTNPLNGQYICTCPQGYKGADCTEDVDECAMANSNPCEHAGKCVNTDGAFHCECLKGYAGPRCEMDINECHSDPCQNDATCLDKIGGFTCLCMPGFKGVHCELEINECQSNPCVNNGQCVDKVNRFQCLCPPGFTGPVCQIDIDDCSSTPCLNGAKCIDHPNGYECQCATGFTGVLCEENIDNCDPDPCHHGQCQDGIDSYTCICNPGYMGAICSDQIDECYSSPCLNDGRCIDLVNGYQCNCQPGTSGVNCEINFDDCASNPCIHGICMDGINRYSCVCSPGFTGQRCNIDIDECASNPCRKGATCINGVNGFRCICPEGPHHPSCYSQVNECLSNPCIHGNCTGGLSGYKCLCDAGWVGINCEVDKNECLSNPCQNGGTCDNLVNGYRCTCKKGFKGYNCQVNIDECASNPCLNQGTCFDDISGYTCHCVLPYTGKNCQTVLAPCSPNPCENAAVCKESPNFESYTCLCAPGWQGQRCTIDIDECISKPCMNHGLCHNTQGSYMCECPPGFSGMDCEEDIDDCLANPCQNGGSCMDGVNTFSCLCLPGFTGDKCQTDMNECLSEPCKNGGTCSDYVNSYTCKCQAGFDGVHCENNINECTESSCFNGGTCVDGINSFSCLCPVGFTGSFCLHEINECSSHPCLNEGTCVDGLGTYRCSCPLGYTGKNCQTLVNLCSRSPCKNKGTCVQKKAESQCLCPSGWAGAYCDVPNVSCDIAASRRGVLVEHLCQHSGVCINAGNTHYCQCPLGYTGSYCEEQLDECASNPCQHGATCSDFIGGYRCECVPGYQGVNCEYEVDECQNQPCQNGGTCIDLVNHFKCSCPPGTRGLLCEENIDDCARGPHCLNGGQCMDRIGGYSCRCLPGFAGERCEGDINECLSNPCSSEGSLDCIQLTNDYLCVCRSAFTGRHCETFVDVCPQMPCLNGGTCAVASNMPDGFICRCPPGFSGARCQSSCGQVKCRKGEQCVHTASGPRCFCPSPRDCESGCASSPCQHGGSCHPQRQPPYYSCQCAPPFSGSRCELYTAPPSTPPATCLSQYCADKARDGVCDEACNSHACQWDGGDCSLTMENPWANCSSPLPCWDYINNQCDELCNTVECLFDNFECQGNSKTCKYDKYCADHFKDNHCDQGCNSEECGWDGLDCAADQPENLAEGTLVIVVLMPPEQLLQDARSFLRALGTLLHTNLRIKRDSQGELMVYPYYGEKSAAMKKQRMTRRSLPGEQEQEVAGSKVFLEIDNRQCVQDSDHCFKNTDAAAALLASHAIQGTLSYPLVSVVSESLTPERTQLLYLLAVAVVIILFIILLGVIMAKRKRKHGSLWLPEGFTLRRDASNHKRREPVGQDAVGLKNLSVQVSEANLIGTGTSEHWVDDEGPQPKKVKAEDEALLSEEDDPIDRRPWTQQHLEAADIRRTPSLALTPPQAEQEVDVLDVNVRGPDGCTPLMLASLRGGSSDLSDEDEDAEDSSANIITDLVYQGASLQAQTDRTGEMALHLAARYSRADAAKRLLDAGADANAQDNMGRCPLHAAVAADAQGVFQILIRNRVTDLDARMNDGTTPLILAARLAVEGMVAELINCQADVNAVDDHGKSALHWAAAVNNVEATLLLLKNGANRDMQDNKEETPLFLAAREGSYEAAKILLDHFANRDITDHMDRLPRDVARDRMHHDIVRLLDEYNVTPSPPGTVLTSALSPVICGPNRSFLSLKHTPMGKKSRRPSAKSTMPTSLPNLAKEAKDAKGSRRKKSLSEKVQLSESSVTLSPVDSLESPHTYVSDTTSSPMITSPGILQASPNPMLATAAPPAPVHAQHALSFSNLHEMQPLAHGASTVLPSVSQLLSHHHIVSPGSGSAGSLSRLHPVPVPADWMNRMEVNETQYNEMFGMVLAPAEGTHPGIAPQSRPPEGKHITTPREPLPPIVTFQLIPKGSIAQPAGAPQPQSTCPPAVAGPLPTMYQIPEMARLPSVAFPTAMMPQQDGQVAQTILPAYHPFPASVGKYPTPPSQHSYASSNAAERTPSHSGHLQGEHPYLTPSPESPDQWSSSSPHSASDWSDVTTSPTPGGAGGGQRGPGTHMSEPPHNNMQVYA
# [6] = molecular target: Pro-neuregulin-1, membrane-bound isoform (Homo sapiens) (UniProt Q02297); assay: small molecules binding neuregulin-1 protein – biochemical, small-molecule microarray, fluorescence 635/667, psychiatric disease protein project, primary screen (AID 1075); settings: NRG1 binding, 635 nm fluorescence, higher = more signal;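 also: score combines 667 nm spot fluorescence with signal to noise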
# Sequence of Pro-neuregulin-1, membrane-bound isoform (Homo sapiens) (Q02297 whole entry, looked up, the tested form may be a part, canonical isoform): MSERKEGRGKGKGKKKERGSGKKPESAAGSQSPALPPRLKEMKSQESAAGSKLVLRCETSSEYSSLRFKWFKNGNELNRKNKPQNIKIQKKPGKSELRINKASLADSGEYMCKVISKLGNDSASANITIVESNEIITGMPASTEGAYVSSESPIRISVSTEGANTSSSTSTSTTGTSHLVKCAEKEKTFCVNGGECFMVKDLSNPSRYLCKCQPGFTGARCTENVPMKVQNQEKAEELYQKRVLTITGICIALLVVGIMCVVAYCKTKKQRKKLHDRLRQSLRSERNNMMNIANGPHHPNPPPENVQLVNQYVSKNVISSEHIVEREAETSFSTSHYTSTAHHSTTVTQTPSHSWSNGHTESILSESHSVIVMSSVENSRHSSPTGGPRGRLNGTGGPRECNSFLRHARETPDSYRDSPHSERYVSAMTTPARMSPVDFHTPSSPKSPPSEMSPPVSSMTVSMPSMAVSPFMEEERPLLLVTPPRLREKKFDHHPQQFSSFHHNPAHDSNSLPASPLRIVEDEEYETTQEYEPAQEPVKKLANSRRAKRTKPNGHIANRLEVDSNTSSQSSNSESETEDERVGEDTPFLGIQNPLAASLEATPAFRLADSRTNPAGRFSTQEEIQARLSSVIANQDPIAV
# [7] = system: Neuregulin-1 EGF-like domain; assay: small molecules binding NRG1 EGF domain – biochemical, small-molecule microarray, 635 nm fluorescence, primary screen (AID 1081); settings: higher = more signal;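 also: binding of the protein to compounds printed on small-molecule microarray slides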
# [8] = FRG1 expression reporter modulators in myotubes – cell-based, C2C12 myotubes, firefly/Renilla luciferase, luminescence, FRG1 inhibition for FSHD, primary screen (AID 1084); settings: FRG1 promoter luciferase, higher = more signal, called active from +8 up or from −8 down
# [9] = small molecules captured by biotinylated probe aFST – biochemical, small-molecule microarray, fluorescence 635/667, stem cell growth factor project, primary screen (AID 1086); settings: higher = more signal;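 also: score merges 667 nm fluorescence with signal-to-noise of each printed compound spot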
# [10] = binders of probe aHhip on microarray, primary screen, stem cell growth factor project, biochemical, small-molecule microarray, fluorescence 635/667 (AID 1087); settings: higher = more signal;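 also: score merges spot fluorescence at 667nm with spot signal to noise ratio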
Compound,composite z-score [1],composite z-score [2],composite z-score [3],composite z-score [4],composite z-score [5],composite z-score [6],composite z-score [7],z-score [8],composite z-score [9],composite z-score [10]
Cc1ccc(S[C@]2(C(=O)NCc3ccccc3)CC(=O)N(Cc3cc(C(F)(F)F)cc(C(F)(F)F)c3)[C@@H]2c2ccc(CO)cc2)cc1,-0.989,-0.779,-0.172,-0.596,-0.885,0.57,0.246,-0.588 (inactive),-0.0847,-0.362
C#C[C@H]1Oc2ccccc2S(=O)(=O)N2CCC[C@@H]12,0.246,0.321,-0.116,-0.223,-0.564,-0.671,-0.344,-0.316 (inactive),0.0511,0.0373
COCCn1c(C(=O)N(C)C)cc2c1C[C@H]1CN(C(=O)c3ccccc3)[C@@](Cc3ccc(F)cc3)(C(=O)OC)[C@@H]21,0.0407,-0.0248,0.203,0.651,1.56,1.11,0.998,0.592 (inactive),0.576,-0.0347
COC(=O)c1c2oc(c1C(=O)OC)C(=O)N[C@H](Cc1ccccc1)Cn1nncc1C1(CCCCC1)NC(=O)N[C@H](CO)CC2,-0.442,0.158,-0.0853,0.108,0.0153,-0.0781,0.646,-1.33 (inactive),0.233,-0.212
CCCC[C@@H]1C[C@H]1[C@@H](NC(=O)c1ccccc1)c1ccccc1,0.343,-0.0895,0.15,0.14,0.18,-0.392,-0.303,-0.0327 (inactive),1.14,2.02
O=P(NCC1(CC2(c3ccccc3)CO2)CC1)(c1ccccc1)c1ccccc1 (stereo not given),0.565,-0.856,0.218,0.315,-0.401,1.06,0.619,-1.59 (inactive),-0.0087,0.275
O=C1C[C@@](C(=O)O)(c2ccc([N+](=O)[O-])cc2)[C@@H](c2ccc(CO)cc2I)N1CC12CC3CC(CC(C3)C1)C2,0.525,0.773,-0.124,0.14,1.41,1.48,0.843,-1.55 (inactive),0.806,0.0497
CCOC(=O)C[C@H]1[C@H](OC(=O)c2cc3ccccc3oc2=O)[C@@H](NC(=O)c2ccc3ccccc3c2)c2cc(OCCCO)ccc2N1C(=O)c1ccccc1,-0.444,-0.183,0.0087,0.973,0.525,-0.0064,1.13,0.0705 (inactive),0.623,-0.0994
O=C1C2C=CC(C(O)c3ccc(B(O)O)cc3)N(Nc3ccc([N+](=O)[O-])cc3)C2C(=O)N1c1ccccc1 (stereo not given),-0.28,0.378,0.0121,0.84,1.46,1.56,1.05,0.663 (inactive),1.25,-0.236
C#C[C@H](O[Si](C#CCCCCCC)(C(C)C)C(C)C)c1ccccc1,-0.441,-0.0593,-0.0994,0.323,-0.55,-0.204,0.0885,0.0077 (inactive),-0.748,-0.217
C=CC[C@@]1(C(N)=O)N=C(c2ccc(OCCCO)cc2)O[C@@H]1c1ccccc1N=[N+]=[N-],1.68,0.444,0.069,1.08,1.13,1.5,1.34,2.64 (inactive),1.03,0.0769
CC(C)[Si]1(C(C)C)O[C@@H](c2ccccc2)c2cc(-c3ccc(-c4ccc(Cl)c(Cl)c4)o3)nc(CCc3ccccc3)c21,0.662,-0.56,-0.16,-0.641,-0.868,-0.345,-0.314,0.838 (inactive),-0.363,0.269
CCCCCN1CC=CC23O[C@@H]4C=CCCOC(=O)C4[C@H]2C(=O)N(CCCO)[C@@H]3C1=O (stereo not given in full),0.0241,-0.615,-0.186,0.0149,-0.755,-0.454,0.266,-0.482 (inactive),-0.108,-0.236
COCCOC(=O)N1C(=O)[C@@]2(c3cc(C#Cc4ccc(OC)cc4)ccc31)[C@H](C(N)=O)[C@H]1C(=O)O[C@H](c3ccccc3)[C@H](c3ccccc3)N1[C@@H]2c1ccc(O)cc1,-0.39,-0.343,-0.167,-0.206,-1.64,-0.55,-0.297,0.961 (inactive),-1.05,-0.376
O=C1c2ccccc2[C@](Cc2ccccc2I)(C(=O)O)[C@H](c2ccc(CO)cc2)N1Cc1ccccc1C(F)(F)F,-0.897,0.17,-0.21,-0.278,0.304,1.62,1.26,-0.524 (inactive),-0.0423,-0.312
C[n+]1ccc2ccc(O)cc2c1,-0.201,1.46,-0.081,0.0493,0.12,0.615,0.767,1.53 (inactive),-0.173,-0.0994
Cc1ccc(S[C@]2(C(=O)NCCN3CCOCC3)CC(=O)N(C3CCCCC3)[C@@H]2c2ccc(CO)cc2)cc1,-0.0386,-0.439,-0.158,0.123,0.825,1,1.09,0.046 (inactive),0.283,-0.0645
CCCNC(=O)[C@@]1(C)c2ccccc2C(=O)N(Cc2cc(C(F)(F)F)cc(C(F)(F)F)c2)[C@H]1c1ccc(CO)cc1,0.177,-0.0656,-0.0653,0.108,-0.626,1.68,1.37,0.0565 (inactive),-0.0368,-0.0645
COc1ccc([Si](C)(C)[C@@H]2[C@@H](CCO)O[C@]3(C(=O)N(Cc4cccc(N5CCCCC5=O)c4)c4ccccc43)[C@H]2C)cc1,-0.191,0.692,-0.134,0.877,0.869,1.06,0.967,-3.27 (inactive),0.263,-0.0618
COCCOC(=O)N1C(=O)[C@@]2(c3cc(C#CCCO)ccc31)[C@H](C(=O)NC[C@H](O)c1ccccc1)[C@H]1C(=O)O[C@H](c3ccccc3)[C@H](c3ccccc3)N1[C@@H]2c1ccc(OCCO)cc1,0.664,0.271,-0.114,0.208,1.08,1.27,1.16,0.469 (inactive),0.152,-0.11
[N-]=[N+]=Nc1ccccc1[C@@H]1OC(c2ccc(OCCCO)cc2)=N[C@]1(CCS(=O)(=O)c1ccccc1)C(=O)O,0.0639,0.459,0.079,0.839,1.57,1.53,0.862,3.39 (inactive),0.912,0.151
C=CCC(OC(C)=O)[C@@H]1[C@@H](N(Cc2ccc(-c3ccccc3)cc2)C(=O)c2ccc(C)cc2)c2cc(OCCCO)ccc2N1C(=O)c1ccc2ccccc2n1 (stereo not given in full),-0.131,0.42,-0.0434,0.199,0.0291,0.676,-0.325,-1.24 (inactive),0.13,0.154
